Measured values as given in PubChem BioAssay AID1159580 (chemical genetic matrix, 2015).
The whole screen tested about 5,500 compounds, of which about 2,000 (36%) were called active. Inconclusive results (about 18%) are left out. Rule as the data show it: active = normalized growth mostly below about 0.91 (no sharp cut-off); inconclusive = no clear call, values can overlap the other calls; inactive = mostly above about 0.92. The list shows a part of the results.

Test: chemical genetic growth profiling, strain panel (AID 1159580);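 also: tested at 20 µM; growth read once vehicle control cultures reached saturation at 30 °C; 1 = growth at the plate median or of vehicle wells; lower values mean less growth of the strain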
Settings: growth OD

Measured: normalized growth

CC(C)[C@@H]1CC[C@@H](C)CC1=O
inactive: S. cerevisiae deletion strains, locus YJR066W, strain TOR1, active compounds read low 0.94 | S. cerevisiae deletion strains, locus YJR075W, strain HOC1, active compounds read low 1.02 | S. cerevisiae deletion strains, locus YKL009W, strain mrt4, active compounds read low 1.01 | S. cerevisiae deletion strains, locus YKL068W, active compounds read low 1.02 | S. cerevisiae deletion strains, locus YKL085W, strain MDH1 (second series), active compounds read low 0.999 | S. cerevisiae deletion strains, locus YKL085W, strain MDH1, active compounds read low 0.999 | S. cerevisiae deletion strains, locus YKL160W, strain elf1, active compounds read low 0.981 | S. cerevisiae deletion strains, locus YKR001C, strain vps1, active compounds read low 0.991 | S. cerevisiae deletion strains, locus YKR026C, strain gcn3, active compounds read low 0.984 | S. cerevisiae deletion strains, locus YKR091W, strain srl3, active compounds read low 0.991 | S. cerevisiae deletion strains, locus YLL001W, strain dnm1, active compounds read low 0.98 | S. cerevisiae deletion strains, locus YLL026W, active compounds read low 0.985 | S. cerevisiae deletion strains, locus YLL041C, strain sdh2, active compounds read low 0.991 | S. cerevisiae deletion strains, locus YLR027C, strain aat2, active compounds read low 0.979 | S. cerevisiae deletion strains, locus YLR039C, strain RIC1, active compounds read low 1.09 | S. cerevisiae deletion strains, locus YLR058C, strain SHM2, active compounds read low 1.02 | S. cerevisiae deletion strains, locus YLR102C, strain apc9, active compounds read low 0.997 | S. cerevisiae deletion strains, locus YLR113W, strain HOG1, active compounds read low 0.967 | S. cerevisiae deletion strains, locus YLR221C, strain rsa3, active compounds read low 1.01 | S. cerevisiae deletion strains, locus YLR258W, strain gsy2, active compounds read low 0.996 | S. cerevisiae deletion strains, locus YLR262C, strain YPT6 (second series), active compounds read low 0.979 | S. cerevisiae deletion strains, locus YLR262C, strain YPT6, active compounds read low 1.14 | S. cerevisiae deletion strains, locus YLR268W, strain sec22, active compounds read low 1.02 | S. cerevisiae deletion strains, locus YLR320W, strain mms22, active compounds read low 1.01 | S. cerevisiae deletion strains, locus YLR330W, strain CHS5, active compounds read low 1.01 | S. cerevisiae deletion strains, locus YLR342W, strain FKS1 (second series), active compounds read low 1.03 | S. cerevisiae deletion strains, locus YLR342W, strain FKS1, active compounds read low 0.995 | S. cerevisiae deletion strains, locus YLR357W, strain rsc2, active compounds read low 0.998 | S. cerevisiae deletion strains, locus YLR370C, strain arc18, active compounds read low 0.983 | S. cerevisiae deletion strains, locus YLR371W, strain rom2, active compounds read low 1 | S. cerevisiae deletion strains, locus YLR384C, strain iki3, active compounds read low 1.01 | S. cerevisiae deletion strains, locus YLR418C, strain cdc73, active compounds read low 1.01 | S. cerevisiae deletion strains, locus YML016C, strain PPZ1, active compounds read low 1.01 | S. cerevisiae deletion strains, locus YML032C, strain rad52, active compounds read low 1.01 | S. cerevisiae deletion strains, locus YML120C, strain ndi1, active compounds read low 0.982 | S. cerevisiae deletion strains, locus YML124C, strain tub3, active compounds read low 0.999 | S. cerevisiae deletion strains, locus YMR058W, strain fet3, active compounds read low 0.989 | S. cerevisiae deletion strains, locus YMR078C, strain ctf18, active compounds read low 1 | S. cerevisiae deletion strains, locus YMR125W, strain sto1, active compounds read low 0.965 | S. cerevisiae deletion strains, locus YMR129W, active compounds read low 1 | S. cerevisiae deletion strains, locus YMR205C, strain PFK2, active compounds read low 1 | S. cerevisiae deletion strains, locus YMR223W, strain ubp8, active compounds read low 1 | S. cerevisiae deletion strains, locus YMR231W, strain pep5, active compounds read low 1 | S. cerevisiae deletion strains, locus YMR263W, strain SAP30, active compounds read low 1.02 | S. cerevisiae deletion strains, locus YMR307W, strain GAS1, active compounds read low 1.02 | S. cerevisiae deletion strains, locus YNL067W, strain RPL9B, active compounds read low 1.03 | S. cerevisiae deletion strains, locus YNL071W, strain lat1, active compounds read low 0.991 | S. cerevisiae deletion strains, locus YNL128W, strain TEP1, active compounds read low 1.02 | S. cerevisiae deletion strains, locus YNL153C, strain GIM3, active compounds read low 1.03 | S. cerevisiae deletion strains, locus YNL183C, strain NPR1, active compounds read low 0.935 | S. cerevisiae deletion strains, locus YNL209W, strain ssb2, active compounds read low 1 | S. cerevisiae deletion strains, locus YNL233W, strain BNI4, active compounds read low 1.04 | S. cerevisiae deletion strains, locus YNL248C, strain rpa49, active compounds read low 0.997 | S. cerevisiae deletion strains, locus YNL250W, strain rad50, active compounds read low 1 | S. cerevisiae deletion strains, locus YNL271C, strain bni1, active compounds read low 1 | S. cerevisiae deletion strains, locus YNL298W, strain CLA4, active compounds read low 0.999 | S. cerevisiae deletion strains, locus YNL307C, strain MCK1, active compounds read low 1.01 | S. cerevisiae deletion strains, locus YNL322C, strain KRE1 (second series), active compounds read low 0.995 | S. cerevisiae deletion strains, locus YNL322C, strain KRE1, active compounds read low 1.01 | S. cerevisiae deletion strains, locus YNR049C, strain mso1, active compounds read low 1 | S. cerevisiae deletion strains, locus YNR052C, strain pop2, active compounds read low 0.991 | S. cerevisiae deletion strains, locus YOL006C, strain TOP1, active compounds read low 1.06 | S. cerevisiae deletion strains, locus YOL012C, strain htz1 0.896 | S. cerevisiae deletion strains, locus YOL147C, strain pex11, active compounds read low 1.01 | S. cerevisiae deletion strains, locus YOR001W, strain rrp6, active compounds read low 1.01 | S. cerevisiae deletion strains, locus YOR061W, strain CKA2, active compounds read low 1.01 | S. cerevisiae deletion strains, locus YOR069W, strain VPS5, active compounds read low 0.999 | S. cerevisiae deletion strains, locus YOR070C, strain gyp1, active compounds read low 0.996 | S. cerevisiae deletion strains, locus YOR080W, strain dia2, active compounds read low 0.99 | S. cerevisiae deletion strains, locus YOR083W, strain WHI5, active compounds read low 0.965 | S. cerevisiae deletion strains, locus YOR106W, strain vam3, active compounds read low 0.98 | S. cerevisiae deletion strains, locus YOR136W, strain idh2, active compounds read low 0.987 | S. cerevisiae deletion strains, locus YOR144C, strain elg1, active compounds read low 1 | S. cerevisiae deletion strains, locus YOR184W, strain ser1, active compounds read low 1.02 | S. cerevisiae deletion strains, locus YOR231W, strain MKK1, active compounds read low 0.955 | S. cerevisiae deletion strains, locus YOR265W, strain rbl2, active compounds read low 0.989 | S. cerevisiae deletion strains, locus YOR270C, strain vph1, active compounds read low 1.01 | S. cerevisiae deletion strains, locus YOR290C, strain snf2, active compounds read low 0.954 | S. cerevisiae deletion strains, locus YOR316C, strain cot1, active compounds read low 1.01 | S. cerevisiae deletion strains, locus YPL051W, strain arl3, active compounds read low 0.998 | S. cerevisiae deletion strains, locus YPL055C, strain LGE1, active compounds read low 1.02 | S. cerevisiae deletion strains, locus YPL078C, strain atp4, active compounds read low 0.969 | S. cerevisiae deletion strains, locus YPL106C, strain sse1, active compounds read low 0.967 | S. cerevisiae deletion strains, locus YPL240C, strain hsp82, active compounds read low 0.996 | S. cerevisiae deletion strains, locus YPL241C, strain CIN2, active compounds read low 1.01 | S. cerevisiae deletion strains, locus YPL256C, strain CLN2, active compounds read low 0.96 | S. cerevisiae deletion strains, locus YPR119W, strain clb2, active compounds read low 1 | S. cerevisiae deletion strains, locus YPR141C, strain kar3, active compounds read low 0.991 | S. cerevisiae deletion strains, locus YPR163C, strain tif3, active compounds read low 1.01 | S. cerevisiae deletion strains, locus YPR167C, strain met16, active compounds read low 0.992 | S. cerevisiae deletion strains, strain wtn01, active compounds read low 0.992 | S. cerevisiae strains, strain wild type, active compounds read low 1.01
